# High-throughput results: PubChem, several laboratories
# NALP3 yeast inh – inhibitors of NALP3 inflammasome in yeast | Yeast reconstituted NLRP3/ASC/caspase-1, beta-gal luminescence, 24 h | inhibition, % at 10 µM | 0.39% of 330,000 active | AID 2825;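 active = inhibition of 50% or more; inactive = inhibition below 50%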;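 also: plate controls were induced DMSO wells for no effect and uninduced yeast grown without galactose for full effect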
# PfHsp90 set2 – inhibits growth of yeast expressing Plasmodium falciparum Hsp90; 0.32% of 310,000 active; inhibition, % at 9.4 µM; S. cerevisiae expressing PfHsp90, BacTiter-Glo ATP, 48 h; yeast lacking PDR1 and PDR3 efflux regulators; AID 504621;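 active = every replicate shows inhibition above about 80%, whatever the replicate mean, limit read from the data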;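 also: 0% = DMSO neutral controls and 100% = 20 µM radicicol positive controls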
# tim10-1 inh – inhibits growth of tim10-1 mutant yeast; S. cerevisiae tim10-1 ts strain growth, BacTiter-Glo, 24 h; inhibition, % at 20 µM; 2.2% of 330,000 active;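 active = inhibition of at least 40%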;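 also: mutant grown at 25 °C; 0% = DMSO wells with yeast and 100% = wells holding no yeast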
# tim23-1 inh – tim23-1 yeast growth inhibition | AID 463212 | S. cerevisiae tim23-1 growth, BacTiter-Glo luminescence, 24 h | inhibition, % at 20 µM | 1.3% of 330,000 active;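 active = growth inhibition of the mutant yeast at or above 50%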;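 also: temperature-sensitive mutant grown at 25 °C; plate controls were DMSO-treated mutant yeast for no effect and medium wells lacking yeast for full effect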
# SKKanGAS inh – blocks kanamycin growth of S. pyogenes SKKanGAS strain | BacTiter-Glo, 6 h | inhibition, % at 7.5 µM | 1.3% of 300,000 active | AID 1662;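 active = mean replicate score, as percent of positive control median, at least 50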;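 also: strain carries kanamycin resistance gene driven by streptokinase promoter and grows in 40 µg/ml kanamycin; loss of luminescence reflects streptokinase promoter inhibition or plain growth inhibition; 0% = median of DMSO wells and 100% = positive control at its reference dose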
# TIM10 inh – growth inhibitors of TIM10 yeast strain; 1.4% of 330,000 active; inhibition, % at 10 µM; S. cerevisiae TIM10 strain growth, BacTiter-Glo luminescence, 24 h;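 active = inhibition of 40% or more at the single tested concentration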;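 also: wild-type TIM10 isogenic control strain grown at permissive 25 °C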
# tim10-1 confirm – confirmation of tim10-1 mutant yeast growth inhibitors. 56% of 7,400 active. S. cerevisiae tim10-1 ts strain growth, BacTiter-Glo, 24 h. AID 463213. inhibition, % at 20 µM. shares compounds with tim10-1 inh;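 active = inhibition of yeast growth at or above a set limit in either of two repeat tests at 20 µM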;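 also: tim10-1 mutant grown at permissive 25 °C to find synthetic lethal compounds; 0% = DMSO yeast wells and 100% = medium wells without yeast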
# * marks the source's active call; other numbers are inactive results; nt = no result shown. The list is not random: actives were taken first. Their share in the collection is about 4.6%.
SMILES,NALP3 yeast inh,PfHsp90 set2,tim10-1 inh,tim23-1 inh,SKKanGAS inh,TIM10 inh,tim10-1 confirm
O=S1(=O)c2ccccc2N=NN1Cc1ccc(Cl)c(Cl)c1,6.2,nt,28.1,-3.2,13.1,13.6,nt
COc1cc2c(cc1OC)C(c1ccccc1[N+](=O)[O-])N(C(C)=O)CC2 (stereo not drawn),11.2,1.0,-10.9,8.3,5.7,0.3,nt
C/C=C/c1ccc(OCC(=O)Nc2cc(S(=O)(=O)N3CCOCC3)ccc2N2CCCC2)c(OC)c1,15.4,-6.5,11.8,16.0,-7.3,17.5,nt
O=C(N/C(=C/c1ccc(Br)cc1)C(=O)N1CCCC1)c1cccs1,-8.0,-2.3,46.0*,33.9,-2.0,23.3,23.9
COc1ccc(C2CC(O)(c3ccccc3)Oc3cc(OC)cc(OC)c32)cc1 (stereo not drawn),15.2,-18.4,22.1,8.3,-2.7,10.9,nt
CCOC(=O)C1CCN(C(=O)CN2C(=O)COc3ccc(C(C)(C)C)cc32)CC1,-0.1,-3.1,43.7*,28.2,0.8,9.3,7.1
Cc1ccc(O)c(NC(=O)C2CC(c3cccc(Br)c3)=NO2)c1 (stereo not drawn),19.1,-6.0,-42.1,-1.9,6.0,-34.4,nt
COCCn1c(-c2ccccc2)cnc1SCC(=O)Nc1cccc2ccccc12,10.6,6.5,-4.4,38.1,0.4,7.4,nt
S=C(Nc1ccccc1Cl)N(Cc1ccccc1)Cc1ccccn1,-13.7,19.2,46.8*,33.2,12.9,2.5,25.4
COc1ccc(S(=O)(=O)n2oc(=O)cc2-c2ccccc2)cc1,-36.5,-17.5,43.3*,14.2,1.4,14.4,19.8
COc1ccc(CNC(=O)CN(Cc2ccco2)C(=O)CNS(=O)(=O)c2ccc(F)cc2)cc1,15.4,10.9,-8.1,2.6,26.0,11.7,nt
CC12CCC(C(=O)N(CC(=O)O)C1=O)C2(C)C (stereo not drawn),11.5,-0.3,-10.7,-0.9,3.3,8.5,nt
O=C(NCCc1ccc(Cl)cc1)C1COc2ccccc2O1 (stereo not drawn),18.8,0.5,8.8,21.9,-3.6,8.9,nt
COc1ccccc1-c1cc(C(F)(F)F)nc(S(=O)(=O)CCCC(=O)N2CCOCC2)n1,12.9,-48.8,40.2*,33.2,-2.2,30.1,17.6
CCN(CC)CCN(C(=O)c1cc2ccccc2cc1OC)c1nc2ccc(OC)cc2s1,26.6,4.0,56.4*,37.8,-5.2,16.2,23.9
CSc1nc(-c2ccccc2)cn1-c1ccc(NC(C)=O)cc1,17.4,12.2,45.8*,35.7,1.5,15.2,31.2*
Cc1ccc([N+](=O)[O-])cc1NC(=S)NC(=O)CC(C)(C)C,17.7,-8.3,43.4*,41.2,6.1,22.8,26.0
O=C(Oc1c(-c2ccccc2)c(=O)n2c3c(cccc13)CC2)c1ccco1,-47.0,-24.1,45.6*,44.4,18.6,34.9,1.5
C/C(=N\NC(N)=S)C12CC3CC(CC(C3)C1)C2,11.5,-13.7,43.4*,46.2,-6.7,26.4,-21.2
N/C(=N\OC(=O)c1ccc(F)cc1)c1cccc([N+](=O)[O-])c1,14.7,-7.8,47.9*,28.1,-7.7,25.3,63.0*
CCCc1cc(=O)n2nc(N3CCC(C(=O)NCc4ccco4)CC3)sc2n1,8.6,12.4,-0.9,1.1,1.7,-0.7,nt
CC(NC(=S)Nc1ccc(Cl)cc1Cl)C(c1cccs1)N1CCCC1 (stereo not drawn),13.6,-3.9,41.1*,33.7,-8.3,25.6,9.5
Cc1ccc2c(c1)[C@H]1[C@H](CO2)[C@H](c2ccccc2)[C@]2(C)C(=O)Nc3ccc(Br)cc3C(=O)N12,7.6,-97.8,17.8,27.7,nt,24.0,nt
O=C(CN1CCCC1c1ccc2c(c1)OCCO2)NC(=O)Nc1ccccc1 (stereo not drawn),40.0,4.2,15.0,32.4,nt,-12.7,nt
Cc1nn(C(C)C(=O)NC2CCC(C)CC2)c(=O)c2nn(-c3ccccc3)c(C)c12 (stereo not drawn),-1.9,-11.7,40.7*,27.5,-3.8,14.9,10.6
SMILES,NALP3 yeast inh,PfHsp90 set2,tim10-1 inh,tim23-1 inh,SKKanGAS inh,TIM10 inh,tim10-1 confirm
Cc1nn2c(c1-c1ccc(Cl)cc1)N=C(c1ccco1)CC2c1ccccc1 (stereo not drawn),4.4,-11.0,41.9*,37.7,18.4,39.3,33.7*
O=C(/C=C/c1ccccc1Cl)c1cccnc1,-13.9,70.8,28.7,15.3,8.7,4.4,nt
CCOC(=O)c1c(-c2ccc(C)o2)csc1NC(=O)COC(=O)c1cccs1,19.7,-21.9,41.8*,41.8,6.4,21.0,30.0
CCCc1cc(C(=O)N2CCC(n3nccc3NC(=O)c3ccc(OC)cc3)CC2)no1,17.1,15.2,12.8,-6.2,1.3,-4.6,nt
Cc1ccc(N(Cc2ccccc2)C(=O)CN2C(=O)NC3(CCCC3)C2=O)cc1,-1.7,-25.9,11.8,26.4,-4.9,9.4,nt
COc1ccc(-c2sc3cc4c(cc3c2-c2ccc(OCCN3CCCCC3)cc2)OCO4)cc1,nt,24.8,6.6,33.3,nt,6.2,nt
CCOc1ccc(CCNC(=O)C(C)N2C(=O)CC(C)(C)Sc3ccccc32)cc1 (stereo not drawn),-4.7,10.1,41.6*,38.9,0.0,12.0,25.4
COc1ccccc1NS(=O)(=O)c1ccc(-c2cnc(C3CC3)o2)cc1,18.1,-4.8,30.5,26.3,-14.9,-10.7,nt
Fc1ccc(-c2nn3c(C4COc5ccccc5O4)nnc3s2)cc1 (stereo not drawn),1.8,-143.8,47.5*,25.3,-3.7,34.3,43.2*
CCOC(=O)c1sc2nc3c(cc2c1N)COC(C)(C)C3,24.1,9.4,40.1*,20.1,nt,4.2,25.6
CCn1cc(CN2CCC(n3nccc3NC(=O)c3cccc(F)c3)CC2)cn1,-9.1,13.0,4.4,11.3,4.7,-1.1,nt
CCOC1(OCC)C(c2ccc(Cl)cc2)C(C#N)(C#N)C1(OCC)OCC (stereo not drawn),-2.7,-3.3,46.8*,30.3,-5.4,6.8,26.5
CC(C)(C)c1ccccc1NC(=S)NC1CCCC1,38.6,21.0,32.5,38.6,-0.8,23.1,nt
COc1cc(-c2nc3ccccn3c2NCc2ccccc2)ccc1SC1CCCCC1,2.1,8.0,37.1,37.3,28.4,19.6,nt
CCOc1cc(C2C(C#N)=C(N)OC(C)=C2C(C)=O)cc(Br)c1O (stereo not drawn),20.7,nt,10.1,15.3,13.8,-12.0,nt
CC(C)(C)C1CCc2c(sc(NC(=O)CSc3ncn[nH]3)c2C#N)C1 (stereo not drawn),20.9,7.0,40.1*,37.6,-2.1,22.9,12.4
C=CCn1c(Cc2cccs2)nnc1SCC(=O)c1cccc(Br)c1,3.5,-6.7,41.1*,31.2,4.0,13.7,23.9
O=c1c(Cl)c(NCc2ccco2)cnn1C12CC3CC(CC(C3)C1)C2,18.3,13.8,-21.0,31.3,-4.8,-11.5,nt
CCOc1cc(/C=C2\N=C(C)OC2=O)cc(Br)c1OCC(=O)OC,-0.2,nt,43.7*,26.3,-11.5,15.8,10.2
CCOC(=O)c1c(N)sc2c(OC)c(Br)ccc12,34.4,13.5,58.3*,39.0,3.5,32.0,45.4*
Cc1ccc(S(=O)(=O)N2CCOC2CNC(=O)C(=O)NCCCN2CCOCC2)cc1 (stereo not drawn),17.3,-4.8,-2.5,-10.2,-3.2,2.0,nt
